For test [1], the target named is Lysosomal acid glucosylceramidase (Homo sapiens) (UniProt P04062). Put plainly: Glucocerebrosidase-p2 (AID 348; in the data active means potency below about 10 µM; further: potency means the concentration at half of the fitted maximal effect). As to conditions: purified GBA, blue fluorogenic substrate, 40 min. The procedure, abridged: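 Normal human glucocerebrosidase (0.2 nM) with blue fluorogenic substrate (80 uM final) in citrate/phosphate pH 5.9 with 10mM sodium taurocholate, 0.01% tween-20; 40 min RT, NaOH/glycine stop; fluorescence Ex 365/Em 440; AC50 from a titration from 0.6 nM upwards.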

A short description of test [2]: AP1 Signaling Pathway (AID 357; active means well fitted curve in either direction with a large enough effect, not every such curve was filed as active; further: on the % scale 0 is the no-effect control and ±100 the full control effect). As to conditions: ME-180 AP-1-bla reporter, EGF-induced, beta-lactamase ratio, 5 h; at 7.69 µM (top of the series) unless noted. In a few lines: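 ME-180 cells with beta-lactamase reporter under AP-1 response element, stimulated with EC50 EGF; compounds tested in titration series, 5 h at 37 °C. CCF4 substrate added 2.5 h at room temperature; 460/530 nm emission ratio gave %activity and AC50.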

The target in test [3] is Cytochrome P450 1A2 (Homo sapiens) (UniProt P05177). Put plainly: p450-cyp1a2 (AID 410; calls by dose curve; further: potency means the concentration at half of the fitted maximal effect). As to conditions: recombinant CYP1A2, luciferin-ME demethylation, luminescence; series mostly up to 57 µM. In a few lines: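 20nM CYP1A2, 100uM Luciferin-ME (=Km), 100mM KPO4; cpd 10 min RT; +NADPH regen, 60 min RT; stop/detect 20 min; luminescence. Normalized to furafylline 57 uM = full inhibition.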

Test [4] in a line: Stat Signaling Pathway (AID 446; active means well fitted curve in either direction with a large enough effect, not every such curve was filed as active;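 further: ME-180 cervical cancer cells given 40 pM IL-6 alongside compound; SIE-controlled beta-lactamase reporter measured as 460/530 nm FRET emission ratio; on the % scale 0 is the no-effect control and ±100 the full control effect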). As to conditions: ME-180 SIE beta-lactamase reporter, IL-6 stimulated, 5 h; at 7.69 µM (top of the series) unless noted. In a few lines: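 Overnight-plated ME-180 cells bearing a STAT Inducible Element beta-lactamase reporter; 5 h co-exposure to compound and 40 pM IL-6; values normalized to 300 pM IL-6 and 125 nM JAK inhibitor controls.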
Test [5] addresses Glucocorticoid receptor (Homo sapiens) (UniProt P04150). As to the kind of experiment: GR-EFC Redistribution (AID 451; calls by dose curve; further: potency means the concentration at half of the fitted maximal effect). Conditions: CHO-K1 GR-EFC translocation, beta-gal luminescence, 2 h. The procedure, abridged:
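CHO-K1 cells stably expressing nuclear-localized β-gal enzyme acceptor and GR fused C-terminally to the enzyme donor fragment; ligand-driven nuclear translocation restores β-gal by complementation. Compounds titrated up to 46 uM final, 2 h at 37 °C; luminescence read.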

For test [6], the target named is Mitogen-activated protein kinase 10 (Mus musculus) (UniProt Q61831). Put plainly: JNK3 AlphaScreen Assay (AID 530; active means well fitted curve in either direction with a large enough effect, not every such curve was filed as active;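 further: kinase came from lysate of stimulated human HepG2 cells; on the % scale 0 is the no-effect control and ±100 the full control effect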). Conditions: JNK3 lysate, c-Jun phosphorylation; series mostly up to 57.1 µM. In a few lines: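 Biotinylated GST-cJun(1-79) served as substrate for JNK3 in HepG2 lysates stimulated with IL-1beta and TNF-alpha. ATP was 10 uM final, pH 7.6. Ser73 phosphorylation was quantified by AlphaScreen (680 nm excitation).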

In test [7] the target is 3',5'-cyclic-AMP phosphodiesterase 4B (Homo sapiens) (UniProt Q07343). As to the kind of experiment: qHTS Assay for Inhibitors of PDE-IV (AID 607; active means well fitted activation curve with a large enough effect in the main read-out, with a control signal flat, not every such curve was filed as active; further: % of control where 0% means no effect). Conditions: HEK293 ACTOne CNG channel cells, membrane potential fluorescence; series mostly up to 22.9 µM. In a few lines: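 Live HEK293 cells with a modified cyclic nucleotide-gated (CNG) channel report intracellular cAMP via membrane-potential dye fluorescence (ex 535/em 590 nm). Endogenous PDE-IV was targeted. Compounds were tested at up to 22.9 uM final; RO 20-1724 100 uM served as control.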

Test [8] concerns the target Cytochrome P450 3A4 (Homo sapiens) (UniProt P08684). Put plainly: qHTS Assay for Activators of Cytochrome P450 3A4 (AID 885). Further: nearly all actives have a fitted effect of over 65% in size. Conditions: recombinant CYP3A4, Luciferin-PPXE luminescence, 60 min; series mostly up to 57.1 µM. In a few lines: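 Using 20nM recombinant human CYP3A4 in potassium phosphate (200mM), substrate Luciferin-PPXE at 25uM, luminescent luciferin detection followed a 60-min RT NADPH reaction; data scaled to 57 uM ketoconazole.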

Test [9] is described as follows: qHTS Assay for Identification of Small Molecule Agonists for Hypoxia Response Element Signaling Pathway (AID 914; active means well fitted activation curve with a large enough effect in the signal ratio, with a control signal flat, not every such curve was filed as active; the % refers to the signal ratio; further: % of control where 0% means no effect). As to conditions: ME-180 (cervical carcinoma) HRE-bla reporter, beta-lactamase ratio, CoCl2, 17 h; activation: active compounds read high. The procedure, abridged:
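HRE-bla ME-180 cells, overnight plating in Opti-MEM with 0.5% dialyzed FBS; cpd titration + EC50 CoCl2, 17 h, 37 degrees Celsius; CCF4 2.5 h RT; 460/530 nm ratio; AC50.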

Test [10] addresses Dual specificity protein kinase CLK4 (Homo sapiens) (UniProt Q9HAZ1). Put plainly: qHTS Assay for Inhibitors of CDC-like Kinase 4 (Kinase-Glo Assay) (AID 1770). Further: on the % scale 0 is the no-effect control and ±100 the full control effect; nearly all actives have a fitted effect of over 65% in size. Conditions: recombinant Clk4, Kinase-Glo ATP depletion luminescence; series mostly up to 66.7 µM. The procedure, abridged:
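Inhibition was judged from remaining ATP, measured by Ultra-Glo luciferase bioluminescence after Clk4 (25 nM) had acted on RS peptide at 1 uM ATP for 4.5 hours, room temperature.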

The target is the same in test [11]. Put plainly: qHTS Assay for Inhibitors of CDC-like Kinase 4 (ADP-Glo Assay) (AID 1771). Further: on the % scale 0 is the no-effect control and ±100 the full control effect; nearly all actives have a fitted effect of over 70% in size. As to conditions: recombinant CLK4, ADP-Glo luminescence; series mostly up to 80 µM. The procedure, abridged:
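25 nM Clk4, 100 uM RS peptide, 1 uM ATP (final); 2 mM MgCl2, 0.5 mM EGTA, 2.5 mM DTT, 0.01% Triton X-100; 1 hr RT. ADP-Glo readout: ATP depletion 45 min, conversion/luciferase 30 min, luminescence.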

Test [12] shares this target. As to the kind of experiment: qHTS Assay for Inhibitors of CDC-like Kinase 4 (ADP-FP Assay) (AID 1795).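 Further: recombinant human CLK4 phosphorylating RS repeat peptide at 1 µM ATP; on the % scale 0 is the no-effect control and ±100 the full control effect; nearly all actives have a fitted effect of over 60% in size.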 Conditions: Transcreener ADP fluorescence polarization; series mostly up to 50 µM. The procedure, abridged:
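Inhibition of ADP formation by 6.25 nM Clk4 is measured using 1 uM ATP and 100 uM RS repeat peptide over one hour. Produced ADP displaces a fluorescent tracer from antibody, lowering polarization.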

The target in test [13] is Ubiquitin carboxyl-terminal hydrolase 1 (Homo sapiens) (UniProt O94782). Put plainly: Inhibitors of USP1/UAF1: Pilot qHTS (AID 504865).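 Further: rhodamine fluorescence freed from ubiquitin-rhodamine substrate followed over time; top concentration of the series differs between compounds; on the % scale 0 is the no-effect control and ±100 the full control effect; nearly all actives have a fitted effect of over 35% in size.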 Conditions: purified USP1/UAF1, Ub-rhodamine cleavage fluorescence; series mostly up to 54.9 µM. In a few lines:
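Kinetic fluorescence assay: 1nM USP1/UAF1, 15 min compound preincubation, then 150nM Ub-Rho; 480/540 nm.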

Test [14] can be described thus: Counterscreen qHTS for small molecule stabilizers of the endoplasmic reticulum resident proteome: GLuc-NoTag assay (AID 1508627).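 Further: 0% = thapsigargin alone and -100% = DMSO vehicle control.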 As to conditions: Gaussia luciferase NoTag secretion counterscreen, luminescence, thapsigargin 100 nM for final 4 h; series mostly up to 76.4 µM. The procedure, abridged:
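Secreted GLuc lacking the SERCaMP modification is measured in SH-SY5Y cells exposed to compound for 19 h and then to thapsigargin (100 nM, 4 h) to deplete ER calcium; hits retested at 11 concentrations, up to 76.6 uM.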

A short description of test [15]: Confirmatory qHTS for small molecule stabilizers of the endoplasmic reticulum resident proteome: Secreted ER Calcium Modulated Protein (SERCaMP) assay (AID 1508628). Further: potency means the concentration at half of the fitted maximal effect; nearly all actives have a fitted effect of over 40% in size. As to conditions: SERCaMP secreted luciferase ER calcium/proteostasis reporter; series mostly up to 76.3 µM. The procedure, abridged:
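GLuc-SERCaMP-expressing SH-SY5Y cells, pretreated 16 h with compound, are challenged with thapsigargin to empty ER calcium stores; after 4 h, coelenterazine is added directly to the medium and luminescence is imaged.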

The nature of test [16]: Cell Viability qHTS for small molecule stabilizers of the endoplasmic reticulum resident proteome (AID 1508629).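 Further: human SH-SY5Y neuroblastoma cells carrying the GLuc-SERCaMP reporter; compound exposure about 46 h in total before the viability read; on the % scale 0 is the no-effect control and ±100 the full control effect.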 Conditions: cell viability counter-screen, 100 nM thapsigargin for final 4 h.

Records with an inconclusive call do not appear. Activity calls are given as the source filed them. Unless noted, the call rests on the fitted dose curve; in most records, active means well fitted curve in the direction sought with a large enough effect; inconclusive means small, poorly fitted or top-dose-only effect, or another doubt; inactive means no such curve, though single readings can be large; an effect the other way counts as inactive or inconclusive. A value given as a limit tells only on which side of the number the result lay.

Dual specificity protein kinase CLK4 (Homo sapiens), sequence (Q9HAZ1 whole entry, looked up): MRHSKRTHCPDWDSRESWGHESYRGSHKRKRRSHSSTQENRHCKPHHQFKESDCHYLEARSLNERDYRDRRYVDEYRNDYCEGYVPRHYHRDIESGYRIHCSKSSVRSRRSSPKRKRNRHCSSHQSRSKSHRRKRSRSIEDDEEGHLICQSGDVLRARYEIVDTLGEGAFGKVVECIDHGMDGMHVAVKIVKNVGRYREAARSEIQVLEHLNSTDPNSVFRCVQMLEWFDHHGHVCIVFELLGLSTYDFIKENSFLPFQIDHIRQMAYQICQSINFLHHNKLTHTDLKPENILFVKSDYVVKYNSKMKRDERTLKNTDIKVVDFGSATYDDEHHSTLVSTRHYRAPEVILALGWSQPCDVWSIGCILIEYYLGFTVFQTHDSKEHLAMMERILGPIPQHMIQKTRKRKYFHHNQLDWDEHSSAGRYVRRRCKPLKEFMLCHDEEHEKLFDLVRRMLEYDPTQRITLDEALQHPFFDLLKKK
Cytochrome P450 1A2 (Homo sapiens), sequence (P05177 whole entry, looked up): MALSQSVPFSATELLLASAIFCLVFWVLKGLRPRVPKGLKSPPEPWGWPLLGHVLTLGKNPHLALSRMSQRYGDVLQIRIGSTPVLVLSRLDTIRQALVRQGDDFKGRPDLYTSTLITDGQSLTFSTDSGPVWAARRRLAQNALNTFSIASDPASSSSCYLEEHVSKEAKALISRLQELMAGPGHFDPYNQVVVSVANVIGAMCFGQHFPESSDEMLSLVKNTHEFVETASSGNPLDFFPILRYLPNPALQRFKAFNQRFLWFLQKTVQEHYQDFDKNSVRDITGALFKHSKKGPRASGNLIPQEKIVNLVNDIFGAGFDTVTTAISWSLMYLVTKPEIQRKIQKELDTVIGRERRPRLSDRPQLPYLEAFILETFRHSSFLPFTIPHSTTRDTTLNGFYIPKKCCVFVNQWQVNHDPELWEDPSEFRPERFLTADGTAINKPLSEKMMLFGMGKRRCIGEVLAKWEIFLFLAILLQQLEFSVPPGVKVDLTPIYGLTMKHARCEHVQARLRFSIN
Glucocorticoid receptor (Homo sapiens), sequence (P04150 whole entry, looked up, the tested form may be a part): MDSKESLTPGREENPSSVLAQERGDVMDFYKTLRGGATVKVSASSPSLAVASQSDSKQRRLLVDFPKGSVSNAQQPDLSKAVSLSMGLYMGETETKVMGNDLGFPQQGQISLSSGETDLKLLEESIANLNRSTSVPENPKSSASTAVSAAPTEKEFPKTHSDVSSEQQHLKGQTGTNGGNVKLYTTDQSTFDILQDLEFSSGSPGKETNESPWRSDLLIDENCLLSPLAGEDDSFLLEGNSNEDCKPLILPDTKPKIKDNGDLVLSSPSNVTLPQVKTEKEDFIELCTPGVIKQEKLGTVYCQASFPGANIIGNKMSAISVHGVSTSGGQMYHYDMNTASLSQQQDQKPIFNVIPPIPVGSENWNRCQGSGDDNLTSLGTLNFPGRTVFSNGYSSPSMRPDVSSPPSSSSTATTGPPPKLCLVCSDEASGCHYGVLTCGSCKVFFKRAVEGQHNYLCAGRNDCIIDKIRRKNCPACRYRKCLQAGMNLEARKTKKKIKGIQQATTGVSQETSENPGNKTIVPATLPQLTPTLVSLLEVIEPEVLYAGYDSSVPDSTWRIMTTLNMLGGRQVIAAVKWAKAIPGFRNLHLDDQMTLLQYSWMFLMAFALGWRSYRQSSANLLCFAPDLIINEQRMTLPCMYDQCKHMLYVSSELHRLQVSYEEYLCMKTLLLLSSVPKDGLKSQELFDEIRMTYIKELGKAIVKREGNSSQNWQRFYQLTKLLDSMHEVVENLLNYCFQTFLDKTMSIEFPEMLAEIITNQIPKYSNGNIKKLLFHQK
3',5'-cyclic-AMP phosphodiesterase 4B (Homo sapiens), sequence (Q07343 whole entry, looked up): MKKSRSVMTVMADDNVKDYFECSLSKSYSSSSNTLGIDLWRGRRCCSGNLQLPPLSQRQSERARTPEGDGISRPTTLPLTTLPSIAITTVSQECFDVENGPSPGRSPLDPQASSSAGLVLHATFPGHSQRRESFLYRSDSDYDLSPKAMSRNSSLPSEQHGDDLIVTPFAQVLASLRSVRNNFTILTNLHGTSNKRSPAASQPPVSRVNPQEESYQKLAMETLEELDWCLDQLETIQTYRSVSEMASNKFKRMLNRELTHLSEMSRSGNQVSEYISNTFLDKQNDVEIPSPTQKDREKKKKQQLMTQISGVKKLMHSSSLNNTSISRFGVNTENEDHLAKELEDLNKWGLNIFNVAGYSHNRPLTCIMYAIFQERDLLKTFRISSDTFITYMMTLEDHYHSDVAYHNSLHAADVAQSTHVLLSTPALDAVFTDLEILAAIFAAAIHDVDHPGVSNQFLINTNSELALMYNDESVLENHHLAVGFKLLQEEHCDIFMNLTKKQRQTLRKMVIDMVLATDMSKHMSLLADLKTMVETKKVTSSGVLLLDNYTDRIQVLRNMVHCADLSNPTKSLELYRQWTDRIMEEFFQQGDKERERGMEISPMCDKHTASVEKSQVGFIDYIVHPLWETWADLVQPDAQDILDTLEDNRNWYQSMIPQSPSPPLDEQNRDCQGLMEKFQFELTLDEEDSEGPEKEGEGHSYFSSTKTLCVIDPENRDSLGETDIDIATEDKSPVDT
Ubiquitin carboxyl-terminal hydrolase 1 (Homo sapiens), sequence (O94782 whole entry, looked up): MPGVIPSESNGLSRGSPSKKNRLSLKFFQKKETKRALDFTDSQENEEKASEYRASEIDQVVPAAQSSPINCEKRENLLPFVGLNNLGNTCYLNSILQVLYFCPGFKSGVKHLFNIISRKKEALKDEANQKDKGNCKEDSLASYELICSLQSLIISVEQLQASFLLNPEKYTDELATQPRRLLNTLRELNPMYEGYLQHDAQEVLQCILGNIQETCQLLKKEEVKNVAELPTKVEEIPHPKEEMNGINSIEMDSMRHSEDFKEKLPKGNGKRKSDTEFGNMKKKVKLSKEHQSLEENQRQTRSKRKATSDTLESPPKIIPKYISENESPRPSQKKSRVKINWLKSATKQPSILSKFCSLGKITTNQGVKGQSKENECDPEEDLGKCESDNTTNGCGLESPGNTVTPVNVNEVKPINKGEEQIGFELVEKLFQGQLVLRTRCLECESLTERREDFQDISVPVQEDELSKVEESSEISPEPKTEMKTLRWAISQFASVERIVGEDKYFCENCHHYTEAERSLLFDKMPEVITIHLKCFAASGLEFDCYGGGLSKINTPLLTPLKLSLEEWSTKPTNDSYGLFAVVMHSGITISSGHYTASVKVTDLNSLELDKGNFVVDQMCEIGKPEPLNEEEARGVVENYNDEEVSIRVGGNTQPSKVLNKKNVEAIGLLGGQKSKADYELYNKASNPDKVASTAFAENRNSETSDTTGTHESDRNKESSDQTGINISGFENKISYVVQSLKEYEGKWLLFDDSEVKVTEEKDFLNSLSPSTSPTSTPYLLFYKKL
Lysosomal acid glucosylceramidase (Homo sapiens), sequence (P04062 whole entry, looked up): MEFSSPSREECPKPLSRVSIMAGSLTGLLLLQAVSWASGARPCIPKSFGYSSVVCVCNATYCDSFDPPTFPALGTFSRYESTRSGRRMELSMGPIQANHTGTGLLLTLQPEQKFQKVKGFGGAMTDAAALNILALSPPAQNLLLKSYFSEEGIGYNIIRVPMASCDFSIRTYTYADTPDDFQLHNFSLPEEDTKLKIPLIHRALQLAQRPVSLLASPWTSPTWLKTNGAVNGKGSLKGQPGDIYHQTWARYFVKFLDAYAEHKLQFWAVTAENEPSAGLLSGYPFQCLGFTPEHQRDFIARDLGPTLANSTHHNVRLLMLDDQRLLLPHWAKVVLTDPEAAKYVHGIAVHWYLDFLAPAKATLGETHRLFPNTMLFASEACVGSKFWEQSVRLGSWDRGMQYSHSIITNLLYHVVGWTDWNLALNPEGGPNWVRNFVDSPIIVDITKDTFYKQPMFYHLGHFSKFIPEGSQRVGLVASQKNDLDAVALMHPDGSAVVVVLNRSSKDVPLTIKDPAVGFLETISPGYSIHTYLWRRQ
Cytochrome P450 3A4 (Homo sapiens), sequence (P08684 whole entry, looked up): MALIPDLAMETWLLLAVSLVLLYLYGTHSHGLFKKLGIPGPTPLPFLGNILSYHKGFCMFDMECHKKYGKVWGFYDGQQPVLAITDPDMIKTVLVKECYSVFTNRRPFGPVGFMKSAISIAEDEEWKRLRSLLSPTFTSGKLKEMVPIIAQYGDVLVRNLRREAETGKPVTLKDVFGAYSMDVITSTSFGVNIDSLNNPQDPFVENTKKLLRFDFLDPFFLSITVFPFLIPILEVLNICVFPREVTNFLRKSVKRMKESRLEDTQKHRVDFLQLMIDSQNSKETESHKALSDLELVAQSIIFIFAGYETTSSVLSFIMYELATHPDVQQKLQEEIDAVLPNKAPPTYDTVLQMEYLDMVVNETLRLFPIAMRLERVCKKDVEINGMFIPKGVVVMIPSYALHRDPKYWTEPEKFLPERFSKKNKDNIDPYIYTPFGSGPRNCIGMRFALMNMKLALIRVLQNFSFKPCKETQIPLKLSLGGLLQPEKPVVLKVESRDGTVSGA

Consider `CN1CCN(c2nc(-c3ccccc3C(F)(F)F)nc3ccccc23)CC1`, for which the Potency in test [1] is > 11.4 µM (inactive); in [3], 10 µM (active); in test [5] it was > 46 µM (inactive); in test [15] it was 14.1 µM (active). In [2], the activity change, negative = inhibition is -3.47% (inactive). For the same compound, the activity, negative = inhibition in test [4] was -4.43% (inactive). Moreover, the outcome in [6] was inactive. The Potency result in test [7], in test [8], in test [10], in [11], in [12] and in test [13] was “inactive” throughout. Also, the Potency entry in test [14] is “inactive”. Moreover, in test [9], the activation was -4.44% (inactive). Also, the max response in [16] was 16.6% (inactive).

The values are drawn from PubChem BioAssay (NCATS).
